This is a sample that favours compounds with a hit; in the whole collection about 2.8% have one here.
WRN helicase inh – qHTS for Inhibitors of WRN Helicase; Potency, µM (doses to about 114 µM), actives largely listed as inhibitors; actives 0.46% (n = 360,000); Bifunctional 3'-5' exonuclease/ATP-dependent helicase WRN (Homo sapiens), Q14191; WRN helicase unwinding, fluorescent forked duplex, kinetic; further: nearly all actives have a fitted effect of over 55% in size
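Screening of the MLSMR collection measured strand separation of a quenched forked DNA duplex (100 nM) by 20 nM WRN with 2 mM ATP, all final. Compounds were preincubated with enzyme 15 min at room temperature.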
POLI inh – qHTS for Inhibitors of Polymerase Iota; Pol iota fluorescent replication assay, 10 min; Potency, µM (top dose mostly 115 µM), usual class: inhibitors; actives 1% (n = 390,000)
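Pol iota at 10 nM preincubated 15 min with compounds at room temperature; reaction started with fluorescent substrate, 50 nM final. Fluorescence read kinetically at 0 and 10 min; buffer-only wells as negative control.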
Pol kappa inh – qHTS for Inhibitors of Polymerase Kappa | DNA polymerase kappa (Homo sapiens), Q9UBT6 | purified Pol kappa, fluorescent DNA synthesis assay, 10 min | Potency, µM (series often up to 107 µM), hits mostly inhibitors | actives 0.53% (n = 400,000) | AID 588579, 2011
Target sequence (Q9UBT6 whole entry, looked up): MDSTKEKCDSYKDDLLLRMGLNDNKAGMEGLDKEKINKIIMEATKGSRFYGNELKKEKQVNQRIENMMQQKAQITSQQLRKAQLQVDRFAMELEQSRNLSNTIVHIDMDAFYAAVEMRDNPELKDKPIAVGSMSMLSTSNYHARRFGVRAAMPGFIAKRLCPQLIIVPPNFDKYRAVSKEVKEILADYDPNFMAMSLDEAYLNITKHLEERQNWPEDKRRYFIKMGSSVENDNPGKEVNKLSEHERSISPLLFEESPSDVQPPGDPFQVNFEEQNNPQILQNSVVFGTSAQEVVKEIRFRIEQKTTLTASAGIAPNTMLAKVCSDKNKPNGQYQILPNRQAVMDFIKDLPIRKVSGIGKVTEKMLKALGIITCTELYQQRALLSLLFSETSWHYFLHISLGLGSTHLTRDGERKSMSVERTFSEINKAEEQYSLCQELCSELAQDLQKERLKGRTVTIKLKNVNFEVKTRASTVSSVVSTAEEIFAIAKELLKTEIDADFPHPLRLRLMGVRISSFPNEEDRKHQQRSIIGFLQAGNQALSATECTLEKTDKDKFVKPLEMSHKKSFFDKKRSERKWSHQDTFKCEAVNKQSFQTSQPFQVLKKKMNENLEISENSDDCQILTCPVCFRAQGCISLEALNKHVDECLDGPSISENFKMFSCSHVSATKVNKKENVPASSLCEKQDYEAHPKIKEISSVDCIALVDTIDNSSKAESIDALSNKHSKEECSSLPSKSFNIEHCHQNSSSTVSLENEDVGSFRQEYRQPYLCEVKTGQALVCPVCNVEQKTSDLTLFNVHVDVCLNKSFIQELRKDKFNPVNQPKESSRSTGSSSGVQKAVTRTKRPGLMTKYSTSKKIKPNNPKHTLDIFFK
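Kinetic fluorescence screen: compound preincubated 15 min RT with 10 nM enzyme; 50 nM substrate (final) initiates; reads at 0/10 min.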
Pol beta inh – qHTS Assay for Inhibitors of DNA Polymerase Beta | actives 1.3% (n = 340,000) | Pol beta primer extension/strand displacement, fluorescence kinetic | Potency, µM (highest dose often 114 µM), usual class: inhibitors | AID 485314, 2010 | P06746
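Preincubation: enzyme (10 nM) with compound, 15 min, RT. Reaction: substrate added to 50 nM final. Reads: 0 and 10 min. Analysis: normalized, Hill fit.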
Pol eta inh – qHTS for Inhibitors of Polymerase Eta | DNA polymerase eta (Homo sapiens), Q9Y253 | recombinant Pol eta, fluorescent DNA replication assay | Potency, µM (series often up to 114 µM), most hits filed as inhibitors | actives 1.2% (n = 390,000) | AID 588591, 2011
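Pol eta (10 nM) was preincubated with compounds for 15 min at room temperature, after which fluorescent replication substrate (50 nM final) was added to start the reaction. Fluorescence was read kinetically at 0 and 10 min.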
PI5P4K alpha inh – qHTS for Inhibitors of phosphatidylinositol 5-phosphate 4-kinase (PI5P4K) | AID 652105, 2013 | actives 1.2% (n = 330,000) | max response, % | PI5P4Kalpha enzyme, ADP-Glo luminescence, 60 min; stronger effect = lower value | Phosphatidylinositol 5-phosphate 4-kinase type-2 alpha (Homo sapiens), P48426; active means max response of -50% or lower; inconclusive means between -30% and -50%; inactive means -30% or higher; further: value at the top dose of about 77 µM
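Controls without substrate or without enzyme flank wells where PI5P4Kalpha converts substrate using 5 microM ATP (final). Incubation lasts 60 minutes at room temperature; ADP formed is read by ADP-Glo luminescence.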
Large screens that a line does not name were inactive. Unless noted, the call rests on the fitted dose curve; in most records, active means well fitted curve in the direction sought with a large enough effect; inconclusive means small, poorly fitted or top-dose-only effect, or another doubt; inactive means no such curve, though single readings can be large; an effect the other way counts as inactive or inconclusive.

CC(NC(=O)COC(=O)c1ccc([N+](=O)[O-])o1)c1ccccc1 (stereo unspecified)	POLI inh inconclusive, Pol eta inh 89.1µM (no result: Pol beta inh)
CCN(c1ccc(N=Cc2c(O)n(Cc3ccc(OC)cc3)c(=O)c3ccccc23)cc1)C(C)C	WRN helicase inh 39.8µM
CSCC[C@H](NC(=O)[C@H](Cc1c[nH]c2ccccc12)NC(=O)CCNC(=O)OC(C)(C)C)C(=O)N[C@@H](CC(=O)O)C(=O)N[C@@H](Cc1ccccc1)C(N)=O	none (no result: WRN helicase inh, POLI inh, Pol beta inh, Pol eta inh, PI5P4K alpha inh)
O=C(CSc1nc(O)cc(=O)n1-c1ccccc1)NCc1ccccc1	POLI inh 39.8µM (no result: PI5P4K alpha inh)
COc1ccc2c(c1)c(=O)oc1cc3oc(C)c(C)c3cc12	Pol beta inh 25µM (no result: WRN helicase inh, POLI inh, Pol kappa inh, Pol eta inh, PI5P4K alpha inh)
CCCCC[C@H](O)/C=C/C1C(=O)C=C[C@H]1C/C=C\CCCC(=O)OC (stereo partly specified)	Pol eta inh inconclusive (no result: Pol beta inh)
NS(=O)(=O)c1ccc(NC(=O)COc2cccc3ccccc23)cc1	WRN helicase inh inconclusive, POLI inh 89µM, Pol eta inh 79µM
CCn1c(=O)n(-c2ccc3c(c2)OCO3)c2nc(-c3ccc(C(C)C)cc3)nc(C(N)=O)c21	none (no result: WRN helicase inh, PI5P4K alpha inh)
Brc1ccc(CSc2ncn[nH]2)cc1	none
Nc1cccc2c1C(=O)N(C(=O)/C=C/c1cccc(F)c1)C2=O	POLI inh inconclusive, Pol eta inh inconclusive
CC1=C(c2ccc(C)c(C)c2)S(=O)(=O)N=C1N1CCC(C(=O)NC(C)c2ccccc2)CC1 (stereo unspecified)	none (no result: WRN helicase inh, Pol eta inh, PI5P4K alpha inh)
COc1ccc(NC(=O)CCNS(=O)(=O)c2ccc3c(c2)CCCC(=O)N3)cc1	none (no result: WRN helicase inh, PI5P4K alpha inh)
Nc1c(N=Nc2ccc([N+](=O)[O-])cc2)c(S(=O)(=O)O)cc2cc(S(=O)(=O)O)c(/C=C/c3ccccc3)c(O)c12	POLI inh 25µM, Pol kappa inh 32µM (no result: WRN helicase inh, Pol beta inh, Pol eta inh, PI5P4K alpha inh)
OCCNc1c2ccccc2nc2ccccc12	POLI inh inconclusive, Pol kappa inh inconclusive, Pol beta inh 18µM
Cc1cccc(NC(=O)CNCC(=O)Nc2cccc(C)c2C)c1C	none
O=S1(=O)CC(O)C(N2CCCCC2)C1 (stereo unspecified)	Pol beta inh inconclusive
Cc1cccc(CN(CC(=O)N/N=C/c2ccco2)S(=O)(=O)c2ccc(Cl)cc2)c1	WRN helicase inh inconclusive, POLI inh inconclusive, Pol beta inh inconclusive, Pol eta inh 28µM
O=[N+]([O-])c1cc(CN(CCO)CCO)ccc1O	POLI inh 25µM, Pol kappa inh inconclusive, Pol beta inh 50µM, Pol eta inh inconclusive
CCc1ccc(NC(=O)Cn2c(=O)ccc3cc(S(=O)(=O)N4CCCC4)ccc32)cc1	Pol eta inh 89µM (no result: WRN helicase inh, PI5P4K alpha inh)
O=C1NC(=O)/C(=C/c2cccc(O)c2)N1	PI5P4K alpha inh -64
CCOc1ccc(-c2nc(SCC(=O)NC3CCCC3)c(-c3ccccc3)[nH]2)cc1OC	none (no result: WRN helicase inh, PI5P4K alpha inh)
CC1CCCC(C)N1C(=O)COC(=O)c1ccc(S(=O)(=O)N(C)c2ccccc2)cc1 (stereo unspecified)	none (no result: Pol beta inh)
Cc1ccc(NC(=O)CN(C)Cc2c(O)ccc3ccccc23)cc1	WRN helicase inh inconclusive, PI5P4K alpha inh inconclusive
CCCN1CCCc2cc(CN)ccc21	POLI inh 3.2µM, Pol eta inh 89µM (no result: PI5P4K alpha inh)
Nc1nc(-c2ccccc2)c(CCCOc2ccc(NC(=O)CBr)cc2)c(=O)[nH]1	Pol eta inh inconclusive, PI5P4K alpha inh -59 (no result: Pol beta inh)
O=C(CCc1nc2ccccc2c(=O)[nH]1)N1CCN(c2ccccc2Cl)CC1	none (no result: Pol beta inh)
